PubChem BioAssay (EPA / NIEHS)
Activity calls are given as the source filed them. Rule for the calls: active = hit-call score of the fitted dose curve at least 0.9, where 1 is the maximum; inconclusive = response in the unintended direction; inactive = score below 0.9.

Target: Peroxisome proliferator-activated receptor gamma (Homo sapiens) (UniProt P37231)
Experiment: OT_PPARg_PPARgSRC1_1440: Odyssey Thera (OT) 24-hour Protein-Complementation Assay for Peroxisome Proliferator-activated Receptor Gamma/ SRC-1 Co-activator (AID 2283388);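 note: nuclear to cytoplasmic ratio of reconstituted Venus YFP fluorescence in fixed imaged cells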
Experimental: OT_PPARg_PPARgSRC1_1440 is a cell-based assay that uses HEK293T, a human kidney cell line, with measurements taken at 24 hours after chemical dosing in a 384-well plate.OT_PPARg_PPARgSRC1_1440 is one of one assay component(s) measured or calculated from the OT_PPARg_PPARgSRC1_1440 assay. It is designed to make measurements of protein fragment complementation, a form of binding reporter, as detected with fluorescence intensity signals by Protein-fragment Complementation technology.Data from the assay component OT_PPARg_PPARgSRC1_1440 was analyzed into 1 assay endpoint. This assay endpoint, OT_PPARg_PPARgSRC1_1440, was analyzed in the positive analysis fitting direction relative to DMSO as the negative control and baseline of activity. Using a type of binding reporter, measures of receptor for gain-of-signal activity can be used to understand the binding at the pathway-level as they relate to the gene PPARG. Furthermore, this assay endpoint can be referred to as a primary readout, because the performed assay has only produced 1 assay endpoint. To generalize the intended target to other relatable targets, this assay endpoint is annotated to the nuclear receptor intended target family, where the subfamily is non-steroidal.
The OT PPARg/SRC-1 assay assessed receptor-chemical interactions using a rapidly maturing, intensely fluorescent mutant of YFP known as Venus, rationally dissected into two separate fragments. The fragments were obtained as follows: first, fragments coding for YFP1 and YFP2 (corresponding to amino acid residues 1-158 and 159-239 of the full length YFP, respectively) were generated by oligonucleotide synthesis (Blue Heron Biotechnology), and then PCR mutagenesis was used to generate the mutant fragments IFP1 and IFP2. Fusion constructs were transfected into HEK293T cells with a (Gly4Ser)2 linker between the PPARg/SRC-1 and YFP fragment genes to facilitate complementation when interacting proteins bring fragments into close proximity. The construct is transiently transfected in HEK293T cells 48 hours prior to treatment with test compounds. Cells are seeded into optical quality 384-well poly-D-lysine coated plates in MEM alpha medium (Invitrogen) supplemented with 10 percent FBS (Gemini Bio-Products) 1 percent penicillin and 1 percent streptomycin, and grown in 37C incubator equilibrated to 5 percent CO2. Cells are allowed to adhere for 24 hours prior to treatment with compounds of interest or controls for 24 hours. Cells are fixed in 4 percent formaldehyde and stained with Draq5 (BioStatus) to identify cells and subcellular compartment boundaries prior to signal detection. 8 Images per well were acquired on an Evotec Opera at 2 wavelengths (488 and 635nm), and the ratio of fluorescence in the nucleus relative to fluorescence in the cytoplasm (N/C Ratio) in the 488nm channel was calculated for a minimum of 350 cells per image.

Peroxisome proliferator-activated receptor gamma (Homo sapiens), sequence (P37231 whole entry, looked up): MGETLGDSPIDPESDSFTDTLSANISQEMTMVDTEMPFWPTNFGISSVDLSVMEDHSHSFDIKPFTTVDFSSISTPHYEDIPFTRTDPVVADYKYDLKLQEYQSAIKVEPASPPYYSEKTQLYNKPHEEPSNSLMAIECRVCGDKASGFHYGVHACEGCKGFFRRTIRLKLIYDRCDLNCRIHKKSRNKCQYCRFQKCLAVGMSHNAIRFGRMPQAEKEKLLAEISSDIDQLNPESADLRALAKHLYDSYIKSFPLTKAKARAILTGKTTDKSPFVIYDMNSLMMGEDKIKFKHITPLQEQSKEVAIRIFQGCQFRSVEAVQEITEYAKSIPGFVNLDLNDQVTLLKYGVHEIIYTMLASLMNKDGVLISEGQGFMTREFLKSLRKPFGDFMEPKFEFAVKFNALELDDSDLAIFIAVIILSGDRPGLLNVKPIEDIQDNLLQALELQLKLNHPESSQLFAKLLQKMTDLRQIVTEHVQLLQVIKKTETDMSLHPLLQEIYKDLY

Row | SMILES | outcome
1 | CC(O)CN (stereo not given) | inactive
2 | CN(C)C | inactive
3 | C1=COCCC1 | inactive
4 | OCC=Cc1ccccc1 | inactive
5 | CC(=O)C1C(=O)C=C(C)OC1=O (stereo not given) | inactive
6 | C[C@]12CC[C@@H]3c4ccc(O)cc4CC[C@H]3[C@@H]1CC[C@@H]2O | inactive
7 | CCCCN(CCCC)CCCCCCN(CCCC)CCCC | inactive
8 | O=c1cc(-c2ccc(O)cc2)oc2cc(O)cc(O)c12 | inactive
9 | CCCc1ccc(O)cc1 | inactive
10 | CC(=O)Nc1cc(S(=O)(=O)O)cc2cc(S(=O)(=O)O)c(N=Nc3ccccc3)c(O)c12 | inactive
11 | CCCCOCCOCCOCCO | inactive
12 | COc1cc(OC)c2ccc(=O)oc2c1 | inactive
13 | CCCCCC1C(=O)CCC1CC(=O)OC (stereo not given) | inactive
14 | CCCCCCCCOS(=O)(=O)O | inactive
15 | CCCC(O)C(CC)CO (stereo not given) | inactive
16 | C=C(C)C(=O)OCCC(C)OC(=O)C(=C)C (stereo not given) | inactive
17 | CCC(C)(C)C1CCC(=O)CC1 | inactive
18 | CC1COC(=O)O1 (stereo not given) | inactive
19 | CCCCOCCOCCO | inactive
20 | COc1ccccc1O | inactive

Row | SMILES | outcome
21 | [O-]/[N+](=N\O)c1ccccc1 | inactive
22 | CCCc1ccc(N)cc1 | inactive
23 | CN(C)C(=O)Nc1ccccc1 | inactive
24 | C1CCCNCC1 | inactive
25 | CCC(C)C1CCCCC1=O (stereo not given) | inactive
26 | c1ccc(OCCOc2ccccc2)cc1 | inactive
27 | CC12CCC(C1)C(C)(C)C2O (stereo not given) | inactive
28 | CCCCCCCCCCOC(=O)c1ccccc1C(=O)OCCCCCCCC | inactive
29 | CC(=O)c1ccc2ccccc2c1 | inactive
30 | CCOCC(C)O (stereo not given) | inactive
31 | C=CC(C)CCCC(C)(C)O (stereo not given) | inactive
32 | CCCCCCCCOC(C)=O | inactive
33 | CCc1cccc(O)c1 | inactive
34 | CCCCCCCCCCO[C@@H]1O[C@H](CO)[C@@H](O)[C@H](O)[C@H]1O | inactive
35 | CC(C)(C)c1ccc(S)cc1 | inactive
36 | CCCCC/C=C\C=C\C(=O)OCC | inactive
37 | CC(O)CNCC(C)O (stereo not given) | inactive
38 | Cc1cccc(O)c1 | inactive
39 | CC(=O)c1ccc(O)cc1 | inactive
40 | CCCCCC1CCC(=O)O1 (stereo not given) | inactive
